Shiga inhibitor: A qHTS for Small Molecule Inhibitors of Shiga Toxin; Vero cells, Shiga toxin protein synthesis inhibition reporter; 290,000 tested, 9.2% active; inhibition, % at 38.7 µM; AID 2315, 2010; in the data active = inhibition mostly above about 28%, no sharp cut-off; inactive = mostly below about 43%; also: 0% is about no effect
Cycloheximide cs: Cycloheximide Counterscreen for Small Molecule Inhibitors of Shiga Toxin. cell reporter, cycloheximide protein synthesis inhibition counterscreen. max response, %. 300,000 tested, 12% active; in the data active = max response mostly above about 13%, no sharp cut-off; inactive = mostly below about 14%; also: read at 38.3 µM for the half of the compounds with a filed dose; 0% is about no effect
Pf growth 48h: Primary qHTS for delayed death inhibitors of the malarial parasite plastid, 48 hour incubation. P. falciparum luciferase growth in erythrocytes, 48 h. Potency, µM (series often up to 28.7 µM), inactives show at the top dose activity change, negative = inhibition, hits mostly inhibitors. 310,000 tested, 5.9% active. AID 504832, 2011; also: potency is read from the fitted curve at half-maximal effect; % is scaled to controls: 0 for no effect and ±100 for the full control effect
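In quantitative HTS format, infected erythrocytes bearing luciferase-reporter parasites were treated for a single generation at 37 C. Luminescence after adding detection reagent served as the growth measure.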
Pf growth 96h: Primary qHTS for delayed death inhibitors of the malarial parasite plastid, 96 hour incubation; Potency, µM (doses to about 28.7 µM), for inactives: top-dose activity change, negative = inhibition, actives largely listed as inhibitors; 320,000 tested, 6.9% active; P. falciparum luciferase reporter growth, 96 h; also: potency is read from the fitted curve at half-maximal effect; % is scaled to controls: 0 for no effect and ±100 for the full control effect
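Parasite growth measured via integrated firefly luciferase reporter in P. falciparum. Infected erythrocytes at 2% hematocrit, 0.05% parasitemia final were treated 96 hours at 37 C under 5% CO2, and luminescence was read.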
HCV inh: qHTS Assay for Inhibitors of Hepatitis C Virus (HCV); Huh7.5.1 HCVcc-Cre infection, luciferase reporter, 44 h; Potency, µM (doses to about 41.8 µM), inactives show at the top dose activity change, negative = inhibition, hits mostly inhibitors; 340,000 tested, 3.4% active; also: potency is read from the fitted curve at half-maximal effect; % is scaled to controls: 0 for no effect and ±100 for the full control effect
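After 44 h co-culture of compound, cells and HCVcc-Cre (~0.5 moi), substrate is added for 15 min at room temperature and luciferase measured over 15 sec. Cells were seeded at 1,000/well and pre-cultured 4 h.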
AMA1 RON2 block: qHTS for Inhibitors of AMA1-RON; Towards Development of Antimalarial Drug Lead: Primary Screen; Plasmodium falciparum AMA1 (3D7) - RON2 peptide interaction; AID 720542, 2013; AlphaScreen AMA1-biotinylated RON2 peptide binding; 360,000 tested, 0.2% active; Potency, µM (highest dose often 58.2 µM), without a hit: at the highest dose activity change, negative = inhibition, actives largely listed as inhibitors;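 also: potency is read from the fitted curve at half-maximal effect; 0% = vehicle wells and -100% = peptide control; nearly all actives have a fitted effect of over 45% in size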
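AMA1 (3D7) with his tag at 25 nM final met compounds first, then biotinylated RON2 peptide at 25 nM; detection used donor plus acceptor beads, 10 µg/mL apiece, read by AlphaScreen after 30 min at room temperature.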
* = called active by the depositor. Rows were chosen to be rich in hits. Some 21% of all compounds tested hit in one or more screens of this group. Unless noted, calls follow the shape of the dose curve; as a rule, active = well fitted curve in the direction sought with a large enough effect; inconclusive = small, poorly fitted or top-dose-only effect, or another doubt; inactive = no such curve, though single readings can be large; an effect the other way counts as inactive or inconclusive.

`O=C(Nc1ccc2c(c1)CCCN2C(=O)c1cccs1)c1cccc(F)c1` gave Shiga inhibitor 47*, Cycloheximide cs 22*, Pf growth 48h 17%, Pf growth 96h 19%, HCV inh inconclusive and AMA1 RON2 block 52%.
Screening N#Cc1cc[n+](CC(=O)c2ccc(NC(=O)c3ccccc3)cc2)cc1 returned Shiga inhibitor 19, Cycloheximide cs 1, Pf growth 48h 4.1µM*, Pf growth 96h 3.3µM*, HCV inh 14% and AMA1 RON2 block inconclusive.
CC(=O)N1CCN(C(=O)CCNC(=O)c2ccc(Br)cc2)CC1 was read as HCV inh 9% and AMA1 RON2 block 16%.
For CC1(C)Cc2c(C#N)c(SCC(=O)c3ccccc3)nc(N3CCOCC3)c2CS1 the results were Shiga inhibitor 6, Cycloheximide cs 4, Pf growth 48h 2.3µM*, Pf growth 96h inconclusive, HCV inh inconclusive and AMA1 RON2 block -18%.
CCc1ccccc1NC(=S)N1N=CCC1c1ccccc1 (configuration not stated) was read as Shiga inhibitor 55, Cycloheximide cs 17*, Pf growth 48h inconclusive, Pf growth 96h -15%, HCV inh -11% and AMA1 RON2 block 53%.
CN1CCN(c2ccc(CNC(=O)c3ccco3)cc2)CC1 was read as Shiga inhibitor 8, Cycloheximide cs 14, Pf growth 48h 42%, Pf growth 96h 45%, HCV inh 37% and AMA1 RON2 block 65%.
CCc1nccn1S(=O)(=O)c1ccc(OC)c(C)c1C was read as Shiga inhibitor -7, Cycloheximide cs -1, Pf growth 96h 47%, HCV inh 14% and AMA1 RON2 block 17%.
`CCCCNC(=O)Nc1ncn[nH]1` gave Shiga inhibitor -5, Cycloheximide cs -5, Pf growth 48h 24%, Pf growth 96h 23%, HCV inh 22% and AMA1 RON2 block -8%.
`CCC(=O)Nc1ccc(NC(=O)CSc2nnnn2-c2ccc3c(c2)OCCO3)cc1` gave Shiga inhibitor 2, Cycloheximide cs -2, Pf growth 48h 11%, Pf growth 96h 28%, HCV inh inconclusive and AMA1 RON2 block 0%.
For CCN(Cc1ccc(O)cc1)CC1CCCN(CCc2cccc(F)c2)C1 (configuration not stated) the results were Cycloheximide cs -3, Pf growth 48h 2.3µM*, Pf growth 96h 12µM*, HCV inh 8.9µM* and AMA1 RON2 block 7%.
`CCOC(=O)c1ccc(Nc2cc(C)nc(-c3ccccc3O)n2)cc1` gave Shiga inhibitor 7, Cycloheximide cs 9, Pf growth 48h inconclusive, Pf growth 96h 71%, HCV inh inconclusive and AMA1 RON2 block 7%.
Screening COC(=O)C(Cc1ccccc1)NC(=O)CC(C)CC(=O)Nc1ccc(C)cc1 (configuration not stated) returned Shiga inhibitor -10, Cycloheximide cs 2, Pf growth 48h -13%, Pf growth 96h inconclusive, HCV inh -4% and AMA1 RON2 block -7%.
For COC(=O)C(CCSC)NC(=O)c1cc2c(n(-c3ccccc3)c1=O)CC(C)(C)CC2=O (configuration not stated) the results were Shiga inhibitor 6, Cycloheximide cs -4, Pf growth 48h -20%, Pf growth 96h 3.7µM*, HCV inh 15% and AMA1 RON2 block 0%.
Cc1ccc2[nH]c3c(c2c1)CC/C(=C/c1ccccc1)C3=O was read as Shiga inhibitor 32, Cycloheximide cs 23*, Pf growth 48h 48%, HCV inh -1% and AMA1 RON2 block -7%.
Screening CC1(NC(=O)Cc2ccc(S(=O)(=O)N3CCOCC3)s2)CCS(=O)(=O)C1 (configuration not stated) returned Pf growth 48h inconclusive, Pf growth 96h 4%, HCV inh 24% and AMA1 RON2 block -4%.
`COc1cc(NC(=O)CSc2nc3[nH]ncc3c(=O)n2-c2ccccc2)cc(OC)c1OC` gave AMA1 RON2 block 32%.
`COC(=O)/C(=C\C(=O)c1ccccc1)Nc1ccc(OC)cc1` gave Shiga inhibitor 58*, Cycloheximide cs 50*, Pf growth 48h 110%, Pf growth 96h 127%, HCV inh 12% and AMA1 RON2 block -13%.

Screens (PubChem)
